From PubChem BioAssay (NCATS)
Inconclusive results are not listed. Calls of active or inactive are those of the source. Calls come from the whole dose curve; as a rule, active = well fitted cell-killing curve with a large enough effect; inconclusive = small, poorly fitted or top-dose-only effect; inactive = flat fitted curve, though single readings scatter.

Experiments:
[1] = Cell Viability - LYMP2-008 (AID 980); details: LYMP2-008 lymphoblastoid cell viability, qHTS; series mostly up to 92.2 µM; note: nearly all actives have a fitted effect of over 60% in size
Excerpt: NIH Chemical Genomics Center [NCGC]
NIH Molecular Libraries Screening Centers Network [MLSCN]
National Institutes of Environmental Health Sciences [NIEHS]
National Toxicology Program [NTP]
We have developed a 1536-well cell-based assay for quantitative high throughput screening (qHTS) against a number of cell lines to determine in vitro cytotoxicity of small molecules. This particular assay uses a human lymphoblastoid cell line (LYMP2-008) purchased from Coriell Institute for Medical Research.
NCGC Assay Protocol Summary:
The CellTiter-Glo luminescent cell viability assay (Promega) is a homogeneous method to measure the number of viable cells in culture. The end point readout of this assay is based on quantitation of intracellular ATP, an indicator of metabolic activity, using the luciferase reaction. […]
Using the CellTiter-Glo luminescent cell viability assay, the amount of cellular ATP was measured in the lymphoblastoid cell line with complete culture medium following compound treatment for 24 hours. […] Library compounds were measured for their ability to cause acute toxicity in the cell line, as reflected by a decrease in intracellular ATP levels, in a concentration-dependent manner. […] AC50 values were determined from concentration-response data modeled with the standard Hill equation. […]
8. Detection; Luminescence; Viewlux plate reader […]

[2] = Cell Viability - LYMP2-010 (AID 981); details: LYMP2-010 lymphoblastoid cell viability, qHTS; series mostly up to 92.2 µM;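 note: cells exposed to compound for 24 hours at 37 °C; nearly all actives have a fitted effect of over 55% in size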
Procedure, shortened: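 Steps: seed 2500 LYMP2-010 cells per well; incubate 5 hr at 37 C; add compound; incubate 24 hr at 37 C; add CellTiter-Glo, wait 30 min at room temperature; read luminescence. Concentration-response fitted to Hill equation for AC50.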

[3] = Cell Viability - LYMP2-012 (AID 982); details: LYMP2-012 lymphoblastoid cell viability qHTS; series mostly up to 92.2 µM;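 note: cellular ATP by luciferase luminescence where a drop means cytotoxicity; cells exposed to compound for one day before reading; nearly all actives have a fitted effect of over 55% in size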
[4] = Cell Viability - LYMP2-014 (AID 983); details: LYMP2-014 lymphoblastoid cells, viability qHTS; series mostly up to 92.2 µM; note: nearly all actives have a fitted effect of over 50% in size
Procedure, shortened: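 Cells are plated at 2500/well and left 5 hr at 37 C. Compounds are added across a concentration range and incubated 24 hr at 37 C in complete medium. CellTiter-Glo is added, and luminescence is read after 30 min at room temperature.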

[5] = Cell Viability - LYMP2-016 (AID 984); details: LYMP2-016 lymphoblastoid cell viability, qHTS; series mostly up to 92.2 µM;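 note: cells exposed to compound for 24 hours at 37 °C; nearly all actives have a fitted effect of over 55% in size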
Procedure, shortened: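 Human lymphoblastoid LYMP2-016 cells, 2500 per well, treated with compounds for 24 h at 37 C. Viability read as intracellular ATP by CellTiter-Glo luminescence after 30 min at room temperature; AC50 from Hill fits of concentration-response.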

[6] = Cell Viability - LYMP2-018 (AID 985); details: LYMP2-018 lymphoblastoid cells, viability (qHTS); series mostly up to 92.2 µM;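 note: compound exposure lasted 24 hr at 37 °C; nearly all actives have a fitted effect of over 50% in size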
Procedure, shortened: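 Seed 2500 lymphoblastoid cells per well, incubate 5 hr at 37 C, add compound and incubate 24 hr at 37 C, add CellTiter-Glo, wait 30 min at room temperature, then read luminescence.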

[7] = Cell Viability - LYMP2-020 (AID 986); details: series mostly up to 92.2 µM; note: nearly all actives have a fitted effect of over 55% in size
Procedure, shortened: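 Seed 2500 cells per well and incubate 5 hr at 37 C. Add compounds at a concentration series and incubate 24 hr at 37 C. Add CellTiter-Glo, wait 30 min at RT, read luminescence, and fit a Hill curve for AC50.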

[8] = Cell Viability - LYMP2-022 (AID 987); details: LYMP2-022 lymphoblastoid cell viability; series mostly up to 92.2 µM; note: nearly all actives have a fitted effect of over 55% in size
Procedure, shortened: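 Cells were seeded at 2500 per well, rested 5 hr at 37 C, and treated with titrated compounds for 24 hr at 37 C. Cellular ATP was then quantified by luciferase luminescence, and AC50 values were derived from Hill-modelled concentration-response curves.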

[9] = Cell Viability - LYMP2-024 (AID 988); details: LYMP2-024 lymphoblastoid cell viability; series mostly up to 92.2 µM; note: nearly all actives have a fitted effect of over 60% in size
Procedure, shortened: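 qHTS cytotoxicity, human lymphoblastoid line, complete medium; 24 h cpd treatment, 37 C; CellTiter-Glo ATP luminescence readout; tetraoctylammonium bromide positive control; AC50 via Hill fit.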

[10] = Cell Viability - LYMP2-026 (AID 989); details: LYMP2-026 lymphoblastoid cell viability, qHTS; series mostly up to 92.2 µM; note: nearly all actives have a fitted effect of over 50% in size
Procedure, shortened: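 Cells are seeded at 2500 per well and held 5 hr at 37 C. Compounds are added in concentration series for 24 hr, then CellTiter-Glo reagent is applied and luminescence read.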

Measured: outcome

COc1ccc(CCC(=O)c2c(O)cc(O[C@@H]3O[C@H](CO)[C@@H](O)[C@H](O)[C@H]3O[C@@H]3O[C@@H](C)[C@H](O)[C@@H](O)[C@H]3O)cc2O)cc1O
inactive: all assays above

C=C1C[C@]23C[C@@]1(O)CC[C@H]2[C@@]12C=C[C@H](O)[C@@](C)(C(=O)O1)[C@H]2[C@@H]3C(=O)O
inactive: all assays above
